# From PubChem BioAssay (EPA / NIEHS)
# The source made the active and inactive calls. The calls were made as follows: active = hit-call score of the fitted dose curve at least 0.9, where 1 is the maximum; inactive = score below 0.9.
# Read-out: catalase (CAT), CAT (gene 847)
# Experiment: LTEA_HepaRG_CAT: Life Technologies and Expression Analysis (LTEA) Assay for catalase (CAT) using HepaRG (AID 2283452);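 as to AC50: TaqMan qRT-PCR signal normalized to ACTB GAPDH and POLR2A housekeeping genes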
# Settings: mRNA level, 48 h; actives raise or lower the signal
# In short: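 Expression of CAT was quantified by TaqMan qRT-PCR with ACTB/GAPDH/POLR2A normalization after 48 h chemical exposure of HepaRG. Eight-point half-log series, top 100 uM, in 0.5% DMSO; gain or loss fitted against vehicle.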
SMILES,outcome,AC50
CC1=C2C[C@H]3[C@@H](CC=C4C[C@@H](O)CC[C@@]43C)[C@@H]2CC[C@]12O[C@@H]1C[C@H](C)CN[C@H]1[C@H]2C,inactive,–
CC#Cc1cc(C)nc(Nc2ccccc2)n1,inactive,–
CCC(C)(c1ccc(O)cc1)c1ccc(O)cc1,inactive,–
Cc1ccccc1CO[C@@H]1C[C@@]2(C(C)C)CC[C@]1(C)O2,inactive,–
CCC(=O)O[C@H]1CC[C@H]2[C@@H]3CCC4=CC(=O)CC[C@]4(C)[C@H]3CC[C@]12C,inactive,–
Oc1ccc(Cl)cc1Cl,inactive,–
CCCCCCCCCc1ccc(O)cc1,inactive,–
ClC(Cl)=C(c1ccc(Cl)cc1)c1ccc(Cl)cc1,inactive,–
O=S(=O)(O)C(F)(F)C(F)(F)C(F)(F)C(F)(F)C(F)(F)C(F)(F)F,–,7.16 µM (active)
Cc1cc(O)ccc1Cl,inactive,–
O=C(O)C(F)(F)C(F)(F)C(F)(F)C(F)(F)C(F)(F)C(F)(F)C(F)(F)C(F)(F)F,–,85 µM (active)
COS(=O)(=O)OC,inactive,–
N#Cc1ccc(N(CC(N)=O)CC(F)(F)F)cc1C(F)(F)F,inactive,–
CCC(C)(CC)c1cc(NC(=O)c2c(OC)cccc2OC)on1,inactive,–
O=C(N[C@H]1CN2CCC1CC2)c1cc2ccoc2cn1,inactive,–
C1CC2OC2CC1C1CO1 (centres undefined),inactive,–

SMILES,outcome,AC50
O=S(=O)(O)C(F)(F)C(F)(F)C(F)(F)C(F)(F)F,inactive,–
O=NN(c1ccccc1)c1ccccc1,inactive,–
NS(=O)(=O)C(F)(F)C(F)(F)C(F)(F)C(F)(F)C(F)(F)C(F)(F)C(F)(F)C(F)(F)F,–,9.12 µM (active)
CC(c1ccc(O)cc1)(c1ccc(O)cc1)c1ccc(O)cc1,–,50 µM (active)
C=CC(N)=O,inactive,–
Cc1cc2c3c(c1)C(c1ccccc1)=N[C@@H](NC(=O)c1ccncc1)C(=O)N3CC2,inactive,–
CN(C)CCO,inactive,–
Nn1cnnc1,inactive,–
Cc1cc(-c2ccc(N)c(C)c2)ccc1N,inactive,–
O=C(NC(=O)c1c(F)cccc1F)Nc1cc(Cl)c(OC(F)(F)C(F)F)c(Cl)c1,inactive,–
CN(C)c1nc(=O)n(C2CCCCC2)c(=O)n1C,inactive,–
O=C(O)C(F)(F)C(F)(F)C(F)(F)C(F)(F)C(F)(F)C(F)(F)C(F)(F)C(F)(F)C(F)(F)F,–,65.3 µM (active)
c1cc2ccc3cccc4ccc(c1)c2c34,inactive,–
C=CC(=O)NCNC(=O)C=C,inactive,–
Clc1ccc(C(Cl)(Cl)Cl)cc1,inactive,–
O=C(NC(=O)c1cc(F)c(F)cc1Cl)Nc1cc(F)ccc1N1CCC(C(=O)O)CC1,inactive,–

# Read-out: flavin-containing dimethylaniline monooxygenases 3 (FMO3), FMO3 (gene 2328)
# Experiment: LTEA_HepaRG_FMO3: Life Technologies and Expression Analysis (LTEA) Assay for flavin-containing dimethylaniline monooxygenases 3 (FMO3) using HepaRG (AID 2283453);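 as to AC50: differentiated human HepaRG liver cells in serum-free induction medium; FMO3 transcript by TaqMan qRT-PCR normalized to ACTB GAPDH and POLR2A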
# Settings: mRNA level, 48 h; actives raise or lower the signal
# In short: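 Eight-point concentration-response in serum-free HepaRG cultures (top 100 uM, 0.5% DMSO, 48 h). Read-out: FMO3 mRNA level normalized to three endogenous control genes, fitted bidirectionally versus vehicle.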
SMILES,outcome,AC50
CC1=C2C[C@H]3[C@@H](CC=C4C[C@@H](O)CC[C@@]43C)[C@@H]2CC[C@]12O[C@@H]1C[C@H](C)CN[C@H]1[C@H]2C,inactive,–
CC#Cc1cc(C)nc(Nc2ccccc2)n1,–,21.8 µM (active)
CCC(C)(c1ccc(O)cc1)c1ccc(O)cc1,inactive,–
Cc1ccccc1CO[C@@H]1C[C@@]2(C(C)C)CC[C@]1(C)O2,inactive,–
CCC(=O)O[C@H]1CC[C@H]2[C@@H]3CCC4=CC(=O)CC[C@]4(C)[C@H]3CC[C@]12C,inactive,–
Oc1ccc(Cl)cc1Cl,inactive,–
CCCCCCCCCc1ccc(O)cc1,inactive,–
ClC(Cl)=C(c1ccc(Cl)cc1)c1ccc(Cl)cc1,inactive,–
O=S(=O)(O)C(F)(F)C(F)(F)C(F)(F)C(F)(F)C(F)(F)C(F)(F)F,inactive,–
Cc1cc(O)ccc1Cl,inactive,–
O=C(O)C(F)(F)C(F)(F)C(F)(F)C(F)(F)C(F)(F)C(F)(F)C(F)(F)C(F)(F)F,–,79.7 µM (active)
COS(=O)(=O)OC,inactive,–
N#Cc1ccc(N(CC(N)=O)CC(F)(F)F)cc1C(F)(F)F,inactive,–
CCC(C)(CC)c1cc(NC(=O)c2c(OC)cccc2OC)on1,inactive,–
O=C(N[C@H]1CN2CCC1CC2)c1cc2ccoc2cn1,inactive,–
C1CC2OC2CC1C1CO1 (centres undefined),inactive,–

SMILES,outcome,AC50
O=S(=O)(O)C(F)(F)C(F)(F)C(F)(F)C(F)(F)F,inactive,–
O=NN(c1ccccc1)c1ccccc1,inactive,–
NS(=O)(=O)C(F)(F)C(F)(F)C(F)(F)C(F)(F)C(F)(F)C(F)(F)C(F)(F)C(F)(F)F,–,11.8 µM (active)
CC(c1ccc(O)cc1)(c1ccc(O)cc1)c1ccc(O)cc1,–,74.5 µM (active)
C=CC(N)=O,inactive,–
Cc1cc2c3c(c1)C(c1ccccc1)=N[C@@H](NC(=O)c1ccncc1)C(=O)N3CC2,–,81.8 µM (active)
CN(C)CCO,inactive,–
Nn1cnnc1,inactive,–
Cc1cc(-c2ccc(N)c(C)c2)ccc1N,–,25.1 µM (active)
O=C(NC(=O)c1c(F)cccc1F)Nc1cc(Cl)c(OC(F)(F)C(F)F)c(Cl)c1,–,50 µM (active)
CN(C)c1nc(=O)n(C2CCCCC2)c(=O)n1C,inactive,–
O=C(O)C(F)(F)C(F)(F)C(F)(F)C(F)(F)C(F)(F)C(F)(F)C(F)(F)C(F)(F)C(F)(F)F,–,35.3 µM (active)
c1cc2ccc3cccc4ccc(c1)c2c34,inactive,–
C=CC(=O)NCNC(=O)C=C,inactive,–
Clc1ccc(C(Cl)(Cl)Cl)cc1,inactive,–
O=C(NC(=O)c1cc(F)c(F)cc1Cl)Nc1cc(F)ccc1N1CCC(C(=O)O)CC1,inactive,–
